Reference: PubChem BioAssay (Tox21)
Records with an inconclusive call do not appear. Calls of active or inactive are those of the source. Unless noted, the call rests on the fitted dose curve; in most records, active means well fitted curve in the direction sought with a large enough effect in the repeat runs; inconclusive means weak or mixed curves; inactive means no such curve, though single readings can be large; an effect the other way counts as inactive or inconclusive.

Legend:
[1] = qHTS assay for small molecules that induce genotoxicity in human embryonic kidney cells expressing luciferase-tagged ATAD5 (AID 651632); details: HEK293T ATAD5-luciferase induction, 16 h; series mostly up to 83.3 µM; further: nearly all actives have a fitted effect of over 15% in size; further: potency means the concentration at half of the fitted maximal effect
Procedure, shortened: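 A rise in luciferase signal from ATAD5-tagged HEK293T cells marks genetic stress. Cells were exposed to compounds for 16 hr at 37C, 5% CO2, then luciferase was quantified after a 30 min room-temperature incubation with Amplite.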

[2] = qHTS assay for small molecules that induce genotoxicity in human embryonic kidney cells expressing luciferase-tagged ATAD5 - cell viability (AID 651634; calls by dose curve; further: nearly all actives have a fitted effect of over 25% in size; further: potency means the concentration at half of the fitted maximal effect); details: HEK293T ATAD5-luc cells viability, CellTiter-Fluor, 15.5 h; series mostly up to 83.3 µM
Procedure, shortened: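 Cytotoxicity counter-readout: after 15.5 hr compound treatment at 37C, live-cell protease activity in ATAD5-luciferase HEK293T cells measured by CellTiter-Fluor fluorescence, 30 min development at 37C.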

[3] = qHTS assay for small molecule disruptors of the mitochondrial membrane potential - cell viability (AID 720634; calls by dose curve; further: nearly all actives have a fitted effect of over 20% in size; further: potency means the concentration at half of the fitted maximal effect); details: HepG2 viability, ATP luminescence (CellTiter-Glo), 1 h; series mostly up to 83.2 µM
Procedure, shortened: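 Cytotoxicity was quantified from ATP content by CellTiter-Glo luminescence in the same wells as the MMP dye read-out. HepG2 (2,000 cells/well) were plated overnight and exposed to compounds for 1 hr at 37 C.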

[4] = qHTS assay to test for compound auto fluorescence at 590 nm (red) in HepG2 cells (AID 720674); details: HepG2 autofluorescence, red 540/590 nm, 1 h; series mostly up to 91.3 µM
Procedure, shortened: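 Fluorescence at 590 nm emission following 540 nm excitation was recorded from HepG2 wells one hour after compound transfer, with DMSO-only wells as vehicle and Rose Bengal sodium equivalency as the scale.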

[5] = qHTS assay to test for compound auto fluorescence at 535 nm (green) in HepG2 cells (AID 720675); details: green autofluorescence 485/535 nm, 1 h; series mostly up to 91.3 µM
[6] = qHTS assay to test for compound auto fluorescence at 460 nm (blue) in HEK293 cells (AID 720678); details: blue autofluorescence 405/460 nm; series mostly up to 91.3 µM
Procedure, shortened: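 Cells were seeded and left to adhere for 4-5 hr at 37C. Compounds were then pin-transferred. After an overnight incubation at 37C under 5% CO2, intrinsic fluorescence at 405/460 nm was measured and referenced to triamterene.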

[7] = qHTS assay to test for compound auto fluorescence at 590 nm (red) in HEK293 cells (AID 720679); details: red autofluorescence 540/590 nm; series mostly up to 91.3 µM
Procedure, shortened: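 Each well held 2,000 HEK293 cells in medium containing 10% dialyzed FBS. Following 4-5 hr attachment at 37C, 23 nL test compound or DMSO was added; plates sat overnight, and red fluorescence (540/590nm) was recorded.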

[8] = qHTS assay to test for compound auto fluorescence at 535 nm (green) in HEK293 cells (AID 720680); details: green autofluorescence 485/535 nm; series mostly up to 91.3 µM
[9] = qHTS assay to test for compound auto fluorescence at 460 nm (blue) in HEK293 cell free culture (AID 720681); details: cell-free medium, autofluorescence 405/460 nm (blue); series mostly up to 91.3 µM
Procedure, shortened: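 Compounds were added to cell-free DMEM with 10% FBS and fluorescence read directly. The blue channel used 405 nm excitation and 460 nm emission, with triamterene as the reference fluorophore.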

[10] = qHTS assay to test for compound auto fluorescence at 535 nm (green) in HEK293 cell free culture (AID 720682); details: cell-free medium, green autofluorescence 485/535 nm, stronger effect = higher value; series mostly up to 91.3 µM
Procedure, shortened: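 Steps: dispense DMEM/10% FBS into empty wells; pin in compound or DMSO; measure fluorescence at 485/535 nm. Values are fluorescein equivalents.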

[11] = qHTS assay to test for compound auto fluorescence at 590 nm (red) in HEK293 cell free culture (AID 720683); details: cell-free medium autofluorescence, Ex540/Em590 red; series mostly up to 91.3 µM
Procedure, shortened: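 Cell-free wells of DMEM with 10% FBS received compound, and intrinsic fluorescence was read at excitation/emission 540/590 nm. Values expressed as equivalence to Rose Bengal sodium.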

[12] = qHTS assay to test for compound auto fluorescence at 590 nm (red) in HepG2 cell free culture (AID 720684); details: cell-free medium autofluorescence, red 540/590 nm; series mostly up to 91.3 µM
Procedure, shortened: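 Rose Bengal sodium served as the reference for red signal. Test compounds were dispensed into serum-containing MEM (10% FBS) without cells, and plates were read at 540/590 nm.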

[13] = qHTS assay to test for compound auto fluorescence at 460 nm (blue) in HepG2 cell free culture (AID 720685); details: Cell-free culture medium, blue autofluorescence 405/460 nm; series mostly up to 91.3 µM
Procedure, shortened: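 Cell-free plates of MEM plus 10% FBS received 23 nL compound or DMSO vehicle; blue-channel (405/460 nm) intensity scored against triamterene as reference fluorophore.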

[14] = qHTS assay to test for compound auto fluorescence at 535 nm (green) in HepG2 cell free culture (AID 720686); details: Cell-free medium, green autofluorescence 485/535 nm; series mostly up to 91.3 µM
[15] = biological target: Glucocorticoid receptor (Homo sapiens) (UniProt P04150); test: qHTS assay to identify small molecule agonists of the glucocorticoid receptor (GR) signaling pathway (AID 720691; active means well fitted activation curve with a large enough effect in the signal ratio in the repeat runs, not every such curve was filed as active; the % refers to the signal ratio); details: GR-bla HeLa, beta-lactamase reporter ratio, 18 h; activation: at 62.4 µM (top of the series)
Glucocorticoid receptor (Homo sapiens), sequence (P04150 whole entry, looked up): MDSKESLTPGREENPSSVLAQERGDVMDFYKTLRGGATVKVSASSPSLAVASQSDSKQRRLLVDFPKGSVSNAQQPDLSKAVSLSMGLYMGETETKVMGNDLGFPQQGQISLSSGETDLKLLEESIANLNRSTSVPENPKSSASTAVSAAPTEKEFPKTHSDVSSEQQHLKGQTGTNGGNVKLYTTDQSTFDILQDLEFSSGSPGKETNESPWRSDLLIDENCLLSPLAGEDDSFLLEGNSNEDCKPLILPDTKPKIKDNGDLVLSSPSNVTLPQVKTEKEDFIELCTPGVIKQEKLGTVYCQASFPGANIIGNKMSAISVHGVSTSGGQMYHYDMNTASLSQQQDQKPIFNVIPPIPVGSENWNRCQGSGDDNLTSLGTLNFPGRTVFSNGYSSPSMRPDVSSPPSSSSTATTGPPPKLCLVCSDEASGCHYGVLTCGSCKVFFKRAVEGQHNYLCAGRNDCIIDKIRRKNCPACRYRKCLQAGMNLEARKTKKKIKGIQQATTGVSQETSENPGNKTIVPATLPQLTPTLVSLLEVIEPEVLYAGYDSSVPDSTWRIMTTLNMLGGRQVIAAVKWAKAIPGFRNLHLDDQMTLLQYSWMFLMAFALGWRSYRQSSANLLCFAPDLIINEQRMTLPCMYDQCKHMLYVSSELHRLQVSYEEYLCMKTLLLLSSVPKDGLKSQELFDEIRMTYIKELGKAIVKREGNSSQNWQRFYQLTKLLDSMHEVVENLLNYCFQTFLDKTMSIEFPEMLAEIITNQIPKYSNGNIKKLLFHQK
Procedure, shortened: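 Agonist-mode qHTS in HeLa cells stably expressing a glucocorticoid-response-element beta-lactamase reporter. Fluorescence intensity read with FRET substrate (2 h, room temperature) after 18 h compound treatment at 37 C.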

[16] = biological target: Glucocorticoid receptor (Homo sapiens) (UniProt P04150); test: qHTS assay to identify small molecule antagonists of the glucocorticoid receptor (GR) signaling pathway (AID 720692; active means well fitted inhibition curve with a large enough effect in the signal ratio in the repeat runs, not every such curve was filed as active; the % refers to the signal ratio; further: potency means the concentration at half of the fitted maximal effect); details: GR-bla HeLa, beta-lactamase FRET ratio, dexamethasone-stimulated, 18 h; series mostly up to 58.5 µM
Procedure, shortened: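 Inhibition of dexamethasone-driven (5 nM final) beta-lactamase expression was measured in GRE-reporter HeLa cells over 18 h at 37C. Fluorescence was read after 2 h with the B/G FRET substrate at room temperature.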

[17] = qHTS assay for small molecule agonists of the p53 signaling pathway - cell viability (AID 651633; calls by dose curve; further: nearly all actives have a fitted effect of over 30% in size; further: potency means the concentration at half of the fitted maximal effect); details: p53RE-bla HCT-116 viability, ATP luminescence, 16 h; series mostly up to 83.3 µM
Procedure, shortened: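 p53RE-bla cells were treated with compound for 16 hours at 37 C. Cytotoxicity was then measured as CellTiter-Glo luminescence after 30 min at room temperature.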

[18] = qHTS assay for small molecule disruptors of the mitochondrial membrane potential (AID 720635); details: HepG2 mitochondrial membrane potential, Mito-MPS dye ratio; series mostly up to 83.2 µM; further: potency means the concentration at half of the fitted maximal effect
Procedure, shortened: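 HepG2 cells exposed to compound 1 hr at 37C, then Mito-MPS dye 30 min. Ratio read of aggregate (540/590 nm) versus monomer (490/535 nm) fluorescence.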

[19] = qHTS assay to test for compound auto fluorescence at 460 nm (blue) in HepG2 cells (AID 720687); details: autofluorescence 405/460 nm, 1 h; series mostly up to 91.3 µM
Procedure, shortened: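 HepG2 cells in MEM with 10% FBS, attached overnight at 37 C, were exposed to compound or DMSO for 1 hr at 37 C, 5% CO2. Blue fluorescence was read at 405/460 nm, with triamterene as reference fluorophore.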

Measured: Potency

CCN(CCC#N)c1ccc(N=Nc2c(Cl)cc([N+](=O)[O-])cc2Cl)cc1
active: [2] 54.5 µM | [3] 19.3 µM
not listed: [17] | [18] | [19]
inactive: all other assays above

On1ccccc1=S
active: [18] 0.762 µM
not listed: [1] | [2] | [14] | [16] | [19]
inactive: all other assays above

CC1=C(/C=C/C(C)=C/C=C/C(C)=C/C=O)C(C)(C)CCC1
active: [17] 43 µM | [2] 60.8 µM | [18] 15.3 µM
not listed: [1] | [3] | [10] | [15] | [16]
inactive: all other assays above

C/C=C1/C(=O)C[C@H]2[C@@H]3CCC4=CC(=O)CC[C@]4(C)[C@H]3CC[C@]12C
not listed: [15] | [16] | [17]
inactive: all other assays above

CN1CCC(Nc2ncc3ncnc(Nc4ccc(F)c(Cl)c4)c3n2)CC1
not listed: [1] | [6] | [9] | [13] | [15] | [16] | [18] | [19]
inactive: all other assays above

CCC1=C[C@@H]2CN(C1)Cc1c([nH]c3ccccc13)[C@@](C(=O)OC)(c1cc3c(cc1OC)N(C)[C@H]1[C@@](O)(C(=O)OC)[C@H](OC(C)=O)[C@]4(CC)C=CCN5CC[C@]31[C@@H]54)C2
active: [1] 2.37 µM
not listed: [2] | [16] | [17] | [18] | [19]
inactive: all other assays above

NNc1nc(-c2ccccc2)cs1
active: [2] 4.99 µM | [18] 1.58 µM
not listed: [16] | [17]
inactive: all other assays above

Nc1ccccc1O
active: [18] 60.3 µM
not listed: [2] | [10] | [16] | [17]
inactive: all other assays above

O=C(OCC1CO1)C1CCCCC1C(=O)OCC1CO1 (centres undefined)
not listed: [1] | [7] | [16]
inactive: all other assays above

Cc1ccc2oc(CN(Cc3ccccc3)C(=O)Nc3c(F)cc(F)cc3F)c(-c3ccc(Cl)cc3)c2c1
active: [18] 18.7 µM
not listed: [3] | [17]
inactive: all other assays above

CCc1cc(Cc2cc(CC)c(N)c(CC)c2)cc(CC)c1N
active: [18] 27.3 µM | [16] 43.6 µM
not listed: [3] | [15] | [17]
inactive: all other assays above

CCC(Cl)C(Cl)C(Cl)CC(Cl)C(Cl)C(C)Cl (centres undefined)
active: [18] 24.3 µM
not listed: [10] | [14] | [16] | [17]
inactive: all other assays above

CSc1ccc2c(c1)C(N1CCN(C)CC1)Cc1ccccc1S2 (centres undefined)
not listed: [2] | [14] | [15] | [16] | [17] | [18]
inactive: all other assays above

O=[N+]([O-])c1cc([N+](=O)[O-])c2ccc(S(=O)(=O)O)cc2c1O
active: [2] 21.6 µM
not listed: [1] | [10] | [14] | [15] | [16]
inactive: all other assays above

O=C(N/N=C/c1ccccc1O)c1ccncc1
active: [17] 3.76 µM
inactive: [3] | [4] | [5] | [6] | [7] | [8] | [9] | [10] | [11] | [12]
